According to PubChem BioAssay (Tox21):
Calls of active or inactive are those of the source. Calls come from the whole dose curve; as a rule, active = well fitted curve in the direction sought with a large enough effect in the repeat runs; inconclusive = weak or mixed curves; inactive = flat fitted curve, though single readings scatter.

Experiment: qHTS assay to test for compound auto fluorescence at 460 nm (blue) in HepG2 cells (AID 720687)
Conditions: autofluorescence 405/460 nm, 1 h; series mostly up to 91.3 µM; fluorescence, % of fluorescent control: at the top concentration
From the text: U.S. Tox21 Program National Center for Advancing Translational Sciences [NCATS] NIH Chemical Genomics Center [NCGC] U.S. Environmental Protection Agency [EPA] National Institutes of Environmental Health Sciences [NIEHS] National Toxicology Program [NTP] U.S. Food and Drug Administration [FDA] Tox21 Assay Overview: Compound auto fluorescence often interferes with screening of the compound library against various biological targets and signaling pathways. Some of these compounds may have fluorophoric properties. Such properties may interfere with the assay outputs resulting in false positives and/or negatives. To decrease such complications and ensure the compound activities are relevant in terms of biological response, the Tox21 10K compound library was screened for auto fluorescence. From the fluorophores used as reporter signals in our screening assays, the auto fluorescence equivalencies of compounds against three fluorophores have been evaluated: Triamterene, Fluorescein and Rose Bengal sodium for blue, green and red fluorescence, respectively. The fluorescence intensities were measured using Excitation/Emission wavelengths at 405/460nm, 485/535nm and 540/590nm for blue, green and red labels, respectively. This assay includes the blue fluorescence data.
Tox21 Assay Protocol Summary: 2,000 HepG2 cells in 5 uL of culture medium (MEM containing 10% FBS) per well were dispensed into black wall/clear bottom 1536-well plates using a Multidrop Combi Dispenser (ThermoFisher Scientific, Waltham, MA). The assay plates were incubated overnight at 37 C to allow cell attachment to the well bottom, followed by the transfer of 23 nL compound or DMSO vehicle by a pintool work station (Kalypsys , San Diego, CA). After the assay plates were incubated for 1 hr at 37 C and 5% CO2, fluorescence intensities in the assay plates were measured by an Envision (PerkinElmer, Shelton, CT) plate reader using three labels for measuring blue, green and red fluorescence at […] 460, 535 and 590 nm respectively.
% is set by controls: 0 for no effect and ±100 for the full control effect.

Row | SMILES | fluorescence, % of fluorescent control | outcome
1 | O=S1OC[C@@H]2[C@H](CO1)[C@]1(Cl)C(Cl)=C(Cl)[C@@]2(Cl)C1(Cl)Cl (stereo not given in full) | -0.0326% (inactive) | 
2 | CCCCCCCCCCOC(=O)c1ccccc1C(=O)OCCCCCCCCCC | 0.0082% (inactive) | 
3 | Cc1cc(=O)[nH]o1 | 0.273% [at 95.7 µM] (inactive) | 
4 | O=C1c2ccccc2C(=O)C1C(=O)C(c1ccccc1)c1ccccc1 | 0.102% [at 46 µM] (inactive) | 
5 | CCOC(=O)CBr | 0.262% (inactive) | 
6 | CC(C)(Cl)[N+](=O)[O-] | 0.0129% (inactive) | 
7 | NC(=O)CI | 0.0019% (inactive) | 
8 | ClC=C(Cl)Cl |  | inactive
9 | CC(=O)C(C)(C)C | 0.0141% [at 95.7 µM] (inactive) | 
10 | Cn1sc(Cl)cc1=O |  | inactive
11 | O=C(N[C@H](c1ccccc1)[C@@H]1CN2CCC1CC2)c1c(Cl)ccc(C(F)(F)F)c1Cl | 0.0111% [at 95.7 µM] (inactive) | 
12 | C/C(=C\c1ccccc1)[N+](=O)[O-] | 0.166% (inactive) | 
13 | O=C(O)C(F)(F)C(F)(F)C(F)(F)C(F)(F)C(F)(F)C(F)(F)C(F)(F)C(F)(F)C(F)(F)F | 0.0529% (inactive) | 
14 | N#Cc1ccc(Cl)cc1 | -0.162% (inactive) | 
15 | Clc1cccc2ccccc12 | 0.128% (inactive) | 
16 | COc1cc(CC(C)N)cc2c1OCO2 (stereo not given) | -0.266% [at 95.7 µM] (inactive) | 
17 | N#CCc1ccccc1 | -0.258% [at 95.7 µM] (inactive) | 
18 | Cc1ccccc1CCl | -0.0256% (inactive) | 
19 | Nc1nc(N)nc(N)n1 | -0.0168% (inactive) | 
20 | C=CC(=O)NCNC(=O)C=C | 0.204% (inactive) | 

Row | SMILES | fluorescence, % of fluorescent control | outcome
21 | Clc1cc(C(Cl)(Cl)Cl)cnc1Cl | 0.0047% (inactive) | 
22 | CC(c1ccc(O)cc1)(c1ccc(O)cc1)c1ccc(O)cc1 | -0.275% (inactive) | 
23 | Clc1ccc(C2(Cn3cncn3)CC(Br)CO2)c(Cl)c1 (stereo not given) | -0.292% (inactive) | 
24 | COc1cc(Cl)c(OC)cc1Cl | -0.0323% (inactive) | 
25 | CCBr | 0.0811% [at 95.7 µM] (inactive) | 
26 | O=C(O)CC(Cl)C(=O)O (stereo not given) | -0.028% (inactive) | 
27 | [O-][Cl+]O | -0.0215% (inactive) | 
28 | O=[N+]([O-])c1cc(C(F)(F)F)cc([N+](=O)[O-])c1Cl | -0.665% (inactive) | 
29 | CCCCN=C=O | -0.0184% (inactive) | 
30 | CC1C(=O)C[C@]2(C(C)C)C[C@H]12 (stereo not given in full) | -0.0259% (inactive) | 
31 | O=C(CCl)c1ccc(Cl)cc1Cl |  | inactive
32 | CN(C)c1ccc(N(C)C)cc1 | -0.202% (inactive) | 
33 | COCCOCCO | 0.149% (inactive) | 
34 | CC1(C)[C@H](C=C(Cl)Cl)[C@@H]1C(=O)O[C@@H](C#N)c1cccc(Oc2ccccc2)c1 | 0.176% (inactive) | 
35 | II | 0.0105% (inactive) | 
36 | O=C1CN=C(c2ccccc2)c2cc(Cl)ccc2N1CC1CC1 |  | inactive
37 | Cn1cc[n+](C)c1 (tested in a mixture with another compound) | -0.0469% (inactive) | 
38 | CC(O)(CS(=O)(=O)c1ccc(F)cc1)C(=O)Nc1ccc(C#N)c(C(F)(F)F)c1 (stereo not given) |  | inactive
39 | CCCN(CCC)c1c([N+](=O)[O-])cc(S(C)(=O)=O)cc1[N+](=O)[O-] | 0.0351% (inactive) | 
40 | O=S(=O)(O)C(F)(F)C(F)(F)C(F)(F)C(F)(F)F | 2.08% [at 95.7 µM] (inactive) | 
